Activity calls are given as the source filed them.

One assay has as its target Albumin (Bos taurus) (UniProt P02769). Description: bovine serum albumin binders on microarray, profiling panel, artefact control for SMM control protein annotation, biochemical, small-molecule microarray, Alexa647 label, 635/667 nm fluorescence (AID 1118).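 Note: score merges 667 nm emission intensity and signal-to-noise per printed compound spot.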 Conditions: BSA-A647 binding, fluorescence 635 nm, higher = more signal.
The nature of assay [1]: small-molecule microarray binders of probe aXIP, primary screen, biochemical, NeuroSMM set, 635/667 nm fluorescence (AID 1119).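 Note: probe is the protein aXip251-270 applied at 1 µg/mL to compound-printed slides; binding of probe to printed compounds measured as 667 nm fluorescence plus signal to noise.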 The following applies: higher = more signal, called active from +8 up or from −8 down.
The nature of assay [2]: small-molecule binders of probe aNOTCH3, primary screen, biochemical, small-molecule microarray, 635/667 nm fluorescence (AID 1120).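 Note: probe is a biotin-tagged antibody raised against NOTCH3 rather than NOTCH3 protein; score merges spot fluorescence near 667 nm with spot signal to noise.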 The following applies: higher = more signal.
Assay [3] is described as follows: small-molecule binders of probe aNOTCH2, primary screen, biochemical, small-molecule microarray, 635/667 nm fluorescence (AID 1121).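 Note: score merges feature fluorescence read at 667 nm with its signal to noise.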 The following applies: higher = more signal.
The target of assay [4] is Carbonic anhydrase 2 (Homo sapiens) (UniProt P00918). The assay can be described thus: CAII small-molecule binders, profiling panel, biochemical, small-molecule microarray, Alexa647-labelled CAII (AID 1122). Conditions: CAII-A647 binding fluorescence, higher = more signal.
The nature of assay [5]: COS7 lysate on small-molecule microarray, probe aHis, 635 nm (AID 1123).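 Note: z-score combines 667nm fluorescence intensity with signal-to-noise per printed compound spot.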 The following applies: COS7 cell lysate, fluorescence, higher = more signal.
Assay [6] in a line: compound binding in COS7 lysate, probe aLAP1, primary screen, cell lysate, small-molecule microarray (AID 1124).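 Note: lysate comes from COS7 cells expressing LAP1 and is applied at 0.3 µg/mL; score merges spot fluorescence near 667 nm with signal-to-noise over triplicate slides.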 Conditions: probe aLAP1, fluorescence, higher = more signal.
The subject of a further assay is Sam68 (KHDRBS1). The assay can be described thus: Sam68 small-molecule binders, primary screen, biochemical, small-molecule microarray, 635 nm fluorescence (AID 1125).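 Note: score merges 667 nm channel intensity with signal to noise over triplicate slides.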 Conditions: small-molecule microarray binding, higher = more signal.
Assay [7] deals with Chordin-like protein 2 (CHRDL2). Description: CHRDL2 small-molecule binders, primary screen, biochemical, small-molecule microarray, 635 nm fluorescence (AID 1126).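 Note: printed compound slides probed with Chrdl2 protein at 4 µg/mL for 1 h at 4 C; score merges 667 nm emission intensity with signal to noise over three replicate slides.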 The following applies: small-molecule microarray binding, fluorescence 635 nm; higher = more signal.
Assay [8] has as its target Concanavalin-A (Canavalia ensiformis) (UniProt P02866). The assay can be described thus: ConA small-molecule binders, primary screen, artefact control for SMM control protein annotation, biochemical, small-molecule microarray, Alexa647 label, 635 nm (AID 1127).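 Note: z combines 667 nm emission intensity with signal-to-noise across three replicate slides.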 The following applies: ConA-A647 binding fluorescence, higher = more signal.
A short description of assay [9]: anti-His antibody binders, primary screen, artefact control for SMM control protein annotation, biochemical, small-molecule microarray, 635 nm fluorescence (AID 1128).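 Note: score merges feature fluorescence with signal-to-noise for each printed compound spot.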 Conditions: anti-His Alexa647 antibody binding, higher = more signal.
Assay [10] concerns Human papillomavirus type 1a E7 protein (residues 1-88). The assay can be described thus: HPV1a E7 small-molecule binders, primary screen, biochemical, small-molecule microarray, residues 1-88, 635 nm (AID 1129). The following applies: small-molecule microarray binding, fluorescence 635 nm; higher = more signal.
The target of assay [11] is Focal adhesion kinase 1 (Homo sapiens) (UniProt Q05397). The assay can be described thus: small-molecule microarray binders of FAK, primary screen, biochemical, 635/667 nm fluorescence, BSA, DTT (AID 1130).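 Note: composite of spot emission at 667 nm and signal to noise over triplicate slides.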 Conditions: PTK2 binding, 635 nm fluorescence, higher = more signal.
Focal adhesion kinase 1 (Homo sapiens), sequence (Q05397 whole entry, looked up): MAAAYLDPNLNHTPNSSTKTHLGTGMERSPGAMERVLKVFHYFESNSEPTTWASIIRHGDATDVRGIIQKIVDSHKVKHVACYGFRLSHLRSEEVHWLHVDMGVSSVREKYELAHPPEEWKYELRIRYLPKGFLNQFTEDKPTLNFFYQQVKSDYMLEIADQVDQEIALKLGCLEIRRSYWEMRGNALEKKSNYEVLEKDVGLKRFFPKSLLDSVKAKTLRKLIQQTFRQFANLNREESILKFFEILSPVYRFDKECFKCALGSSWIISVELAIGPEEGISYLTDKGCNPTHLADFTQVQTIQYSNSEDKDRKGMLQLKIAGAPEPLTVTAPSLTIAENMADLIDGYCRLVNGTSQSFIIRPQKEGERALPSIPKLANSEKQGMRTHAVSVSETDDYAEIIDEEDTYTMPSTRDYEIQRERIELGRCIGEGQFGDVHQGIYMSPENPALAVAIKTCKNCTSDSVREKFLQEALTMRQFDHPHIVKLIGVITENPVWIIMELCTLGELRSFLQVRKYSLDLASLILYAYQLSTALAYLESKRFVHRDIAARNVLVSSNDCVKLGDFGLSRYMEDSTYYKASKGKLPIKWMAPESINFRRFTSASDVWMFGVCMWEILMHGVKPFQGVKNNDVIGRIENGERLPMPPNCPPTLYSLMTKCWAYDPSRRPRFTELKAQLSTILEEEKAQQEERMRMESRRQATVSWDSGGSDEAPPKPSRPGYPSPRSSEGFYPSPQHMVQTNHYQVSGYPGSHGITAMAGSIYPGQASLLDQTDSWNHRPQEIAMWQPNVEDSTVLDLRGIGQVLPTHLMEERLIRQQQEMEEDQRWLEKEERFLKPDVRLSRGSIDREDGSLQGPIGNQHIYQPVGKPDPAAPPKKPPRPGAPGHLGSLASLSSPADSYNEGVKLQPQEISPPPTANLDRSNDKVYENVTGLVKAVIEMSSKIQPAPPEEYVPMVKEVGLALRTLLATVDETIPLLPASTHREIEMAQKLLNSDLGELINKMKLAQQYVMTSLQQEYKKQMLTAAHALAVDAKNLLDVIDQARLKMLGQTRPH
Assay [12] has as its system Fibrinogen (Alexa647-labelled). Description: fibrinogen binders on compound microarrays, profiling panel, artefact control for SMM control-protein annotation, biochemical, small-molecule microarray, 635/667 nm fluorescence (AID 1131).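 Note: z-score merges 667 nm fluorescence with per-spot signal-to-noise over triplicate slides.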 The following applies: fibrinogen-A647 binding fluorescence, higher = more signal.
For assay [13], the target named is Follistatin (Homo sapiens) (UniProt P19883). Description: follistatin binders on small-molecule microarrays, primary screen, biochemical, small-molecule microarray, 635/667 nm fluorescence (AID 1132). Conditions: FST binding, 635 nm fluorescence, higher = more signal.
Follistatin (Homo sapiens), sequence (P19883 whole entry, looked up): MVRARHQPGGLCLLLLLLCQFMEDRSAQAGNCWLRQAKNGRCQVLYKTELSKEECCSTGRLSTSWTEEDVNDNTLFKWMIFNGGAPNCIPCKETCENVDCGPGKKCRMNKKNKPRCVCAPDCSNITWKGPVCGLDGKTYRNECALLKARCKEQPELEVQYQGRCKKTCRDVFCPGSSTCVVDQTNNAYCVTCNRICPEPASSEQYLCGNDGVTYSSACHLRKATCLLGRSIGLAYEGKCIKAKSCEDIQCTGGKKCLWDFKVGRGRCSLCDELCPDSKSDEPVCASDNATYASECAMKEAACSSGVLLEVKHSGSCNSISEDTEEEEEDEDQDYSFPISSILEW
Assay [14] addresses Fibroblast growth factor 2 (Homo sapiens) (UniProt P09038). Description: FGF2 binders on small-molecule microarrays, primary screen, biochemical, small-molecule microarray, 635/667 nm fluorescence (AID 1133). The following applies: small-molecule microarray binding, FGF2, fluorescence 635/667; higher = more signal.
Assay [15] is described as follows: mitochondrial membrane potential change in A549 cells, profiling panel, cell-based, JC-1 fluorescence, basal, 24 h, 100 nL (AID 1138).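 Note: A549 lung adenocarcinoma cells under basal conditions with no added stimulus; test concentration not given here.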 Conditions: higher = more signal.
A further assay has as its system Lefty1. The assay can be described thus: Lefty1 binders on small-molecule microarrays, primary screen, biochemical, small-molecule microarray, 635/667 nm fluorescence (AID 1139). Conditions: small-molecule microarray binding, fluorescence 635/667; higher = more signal.
The subject of assay [16] is wheat germ agglutinin (Triticum aestivum), Alexa647-labelled. The assay can be described thus: wheat germ agglutinin binders on compound microarrays, profiling panel, artefact control for SMM control-protein annotation, biochemical, small-molecule microarray, 635/667 nm fluorescence (AID 1140).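 Note: score merges 667 nm feature emission with signal to noise over triplicate slides.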 Conditions: WGA-A647 binding, 635 nm fluorescence, higher = more signal.
For assay [17], the target named is Luciferin 4-monooxygenase (Photinus pyralis) (UniProt P08659). Description: firefly luciferase enzyme inhibitors, primary screen, biochemical, luminescence, purified enzyme, 2006 set (AID 1141).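 Note: cell-free assay with purified firefly luciferase at 100 ng per well in PBS; test concentration not given here.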 The following applies: SteadyGlo luminescence, 30 min, higher = more signal, called active from +8 up or from −8 down.
Luciferin 4-monooxygenase (Photinus pyralis), sequence (P08659 whole entry, looked up): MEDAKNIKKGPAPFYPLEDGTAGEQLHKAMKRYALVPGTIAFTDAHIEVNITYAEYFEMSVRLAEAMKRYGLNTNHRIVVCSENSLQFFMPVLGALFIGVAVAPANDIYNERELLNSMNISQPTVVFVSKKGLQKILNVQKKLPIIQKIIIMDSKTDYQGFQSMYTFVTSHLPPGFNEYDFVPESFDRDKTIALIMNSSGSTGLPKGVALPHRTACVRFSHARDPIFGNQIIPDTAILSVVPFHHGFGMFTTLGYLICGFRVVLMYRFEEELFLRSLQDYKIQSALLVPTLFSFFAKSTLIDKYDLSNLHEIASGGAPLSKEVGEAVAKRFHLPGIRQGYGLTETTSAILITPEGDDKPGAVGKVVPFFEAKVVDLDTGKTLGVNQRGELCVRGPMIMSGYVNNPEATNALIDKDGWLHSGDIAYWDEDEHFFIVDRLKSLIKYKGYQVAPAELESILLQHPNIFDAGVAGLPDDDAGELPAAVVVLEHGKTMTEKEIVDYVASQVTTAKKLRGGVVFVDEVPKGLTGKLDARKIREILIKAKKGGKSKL

Fibroblast growth factor 2 (Homo sapiens), sequence (P09038 whole entry, looked up): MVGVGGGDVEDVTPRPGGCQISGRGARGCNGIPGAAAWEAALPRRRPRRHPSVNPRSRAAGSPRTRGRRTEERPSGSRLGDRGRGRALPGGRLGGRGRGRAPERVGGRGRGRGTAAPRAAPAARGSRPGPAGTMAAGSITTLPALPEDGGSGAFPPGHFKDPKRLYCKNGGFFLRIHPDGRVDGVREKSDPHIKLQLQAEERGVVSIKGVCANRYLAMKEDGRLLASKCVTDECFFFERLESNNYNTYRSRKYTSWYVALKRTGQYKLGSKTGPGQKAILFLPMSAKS
Concanavalin-A (Canavalia ensiformis), sequence (P02866 whole entry, looked up): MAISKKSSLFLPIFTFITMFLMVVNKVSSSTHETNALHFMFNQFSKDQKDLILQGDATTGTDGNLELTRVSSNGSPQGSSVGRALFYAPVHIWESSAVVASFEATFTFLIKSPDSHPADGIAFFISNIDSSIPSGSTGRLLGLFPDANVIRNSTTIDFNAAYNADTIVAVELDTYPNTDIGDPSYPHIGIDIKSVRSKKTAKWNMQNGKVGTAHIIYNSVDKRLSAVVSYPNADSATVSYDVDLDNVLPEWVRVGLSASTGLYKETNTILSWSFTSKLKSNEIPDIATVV
Albumin (Bos taurus), sequence (P02769 whole entry, looked up): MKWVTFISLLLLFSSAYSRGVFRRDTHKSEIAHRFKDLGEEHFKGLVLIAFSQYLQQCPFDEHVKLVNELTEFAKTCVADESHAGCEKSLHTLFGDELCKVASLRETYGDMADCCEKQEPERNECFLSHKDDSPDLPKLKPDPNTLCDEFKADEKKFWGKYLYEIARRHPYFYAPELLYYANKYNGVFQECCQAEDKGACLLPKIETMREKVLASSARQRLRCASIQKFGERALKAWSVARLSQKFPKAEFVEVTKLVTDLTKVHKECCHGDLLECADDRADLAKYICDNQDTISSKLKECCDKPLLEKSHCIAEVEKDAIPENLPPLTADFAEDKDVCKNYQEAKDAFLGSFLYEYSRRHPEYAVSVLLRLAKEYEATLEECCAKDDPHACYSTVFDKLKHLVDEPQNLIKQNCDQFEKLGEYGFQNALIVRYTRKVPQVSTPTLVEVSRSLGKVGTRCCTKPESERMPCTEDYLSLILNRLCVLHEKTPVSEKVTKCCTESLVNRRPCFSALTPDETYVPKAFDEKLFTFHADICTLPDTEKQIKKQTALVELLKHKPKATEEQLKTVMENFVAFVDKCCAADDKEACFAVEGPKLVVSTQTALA

As for `CC(c1ccccc1)C(O)C1C=CC2C(=O)NC(=O)C2N1Nc1ccccn1` (stereo not given), the composite z-score with Albumin (Bos taurus) was 0.183; in assay [2], 0.0876; in [3], 0.0012; in assay [4], 0.531; in assay [5] it was 0.954; in [6], 0.398. Besides, the composite z-score with Sam68 (KHDRBS1) was 1.1; in assay [7] it was 0.407; in assay [8], 0.901; in assay [9] it was 1.28; in assay [10], 0.997; in [11], -0.0073. For the same molecule, the composite z-score in assay [12] amounted to 0.675; in assay [13], 1.12; in assay [14] it was 0.458; with Lefty1, 0.335; in assay [16], 0.528. In [1], the composite Z-score is 0.239 (inactive). Further, the z-score in assay [15] is 0.845; in [17], -1.64 (inactive).
Turning to `COc1ccc(CCNC(=O)[C@@]2(c3ccc([N+](=O)[O-])cc3)CC(=O)N(CC34CC5CC(CC(C5)C3)C4)[C@@H]2c2ccc(CO)cc2)cc1`, the composite z-score was -0.191 with Albumin (Bos taurus); 0.0494 in [2]; -0.0617 in assay [3]; 0.18 in assay [4]; 1.11 in assay [5]; -0.291 in [6]. Also, the composite z-score stood at 1.09 in the assay with Sam68 (KHDRBS1); 0.647 in [7]; 1.12 in assay [8]; 1.59 in [9]; 1.17 in [10]; 0.397 in [11]. Moreover, the composite z-score is 0.347 in assay [12]; 1.41 in assay [13]; 1.21 in [14]; 0.981 in the assay with Lefty1; -0.037 in [16]. In addition, the composite Z-score in [1] is 0.22 (inactive). Also, the z-score is -0.483 in assay [15] and 0.41 (inactive) in assay [17].
With `COC(=O)[C@@]1(Cc2ccccc2)[C@H]2c3cc(C(=O)N4CCCC4)n(C)c3C[C@H]2CN1C(=O)c1ccccc1`, the composite z-score was 1.06 with Albumin (Bos taurus); 0.347 in assay [2]; -0.138 in assay [3]; 0.912 in assay [4]; 2.35 in assay [5]; 0.711 in assay [6]. Further, the composite z-score was -0.0981 in the assay on Sam68 (KHDRBS1); -1.18 in [7]; 1.07 in assay [8]; 1.95 in assay [9]; 0.762 in assay [10]; 1.73 in assay [11]. Further, the composite z-score in assay [12] is 1.03; in assay [13], 0.725; in assay [14], -0.915; in the assay with Lefty1, -0.0781; in assay [16] it was 1.06. The composite Z-score in assay [1] is 0.363 (inactive). Besides, the z-score is 0.244 in assay [15] and 0.271 (inactive) in [17].
For `O=C/C=C/c1ccc2c(c1)OCO2`, the composite z-score in the assay with Albumin (Bos taurus) is -0.776; in [2], -0.0883; in assay [3], -0.109; in assay [4], -0.0937; in [5], -0.408; in assay [6] it was 1.57. Also, the composite z-score with Sam68 (KHDRBS1) was determined as 0.256; in [7], 1.11; in assay [8], 0.176; in [9], 1.33; in [10], 0.128; in assay [11] it was 0.247. Further, the composite z-score in assay [12] is -0.696; in assay [13] it was 0.952; in assay [14] it was 0.398; in the assay with Lefty1, 0.401; in assay [16], -0.273. Also, in [1], the composite Z-score is 0.16 (inactive). The z-score in [15] is 0.231; in assay [17], -1.04 (inactive).
`COc1cc(CO)ccc1OC(C)=O`: the composite z-score in the assay with Albumin (Bos taurus) stood at 0.344; in [2], 0.262; in assay [3] it was 0.0275; in [4], 0.112; in assay [5], 0.329; in [6], 0.356. Moreover, the composite z-score in the assay with Sam68 (KHDRBS1) is 0.482; in [7], 0.689; in [8], 0.687; in [9], 0.529; in assay [10], 0.741; in assay [11] it was 0.315. The composite z-score in assay [12] came out at 0.555; in assay [13], 1.07; in [14], 0.502; in the assay on Lefty1 it was 0.636; in assay [16], 0.243. Besides, in assay [1], the composite Z-score was 0.151 (inactive). Besides, the z-score was 1.54 in assay [15] and -0.743 (inactive) in assay [17].
